# PubChem BioAssay (NCI)
# The panel holds about 83,000 compounds, 20% with a hit somewhere; the sample as a whole holds those more often.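 Plates (96-well) were seeded with cells, treated with compound at one concentration, and incubated for 48 hours before percent growth was determined.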 A number with no mark means an inactive call. Activity calls are given as the source filed them. The calls were made as follows: active = growth percent below 10; inactive = the rest.
# Assays:
# Assay in all cases: NCI-60 one-dose screen, 48 h (100 = growth as untreated, 0 = no growth, -100 = all killed)
# Conditions in all cases: 10 µM
# NCI-H23 lung = tested on: NCI-H23 lung
# NCI-H226 lung = tested on: NCI-H226 lung
# NCI-H322M lung = tested on: NCI-H322M lung
# HOP-62 NSCLC = tested on: HOP-62 NSCLC
# NCI-H460 lung = tested on: NCI-H460 lung
# HOP-92 NSCLC = tested on: HOP-92 NSCLC
# NCI-H522 lung = tested on: NCI-H522 lung
# A549/ATCC NSCLC = tested on: A549/ATCC NSCLC
# 786-0 renal = tested on: 786-0 renal
# COLO 205 colon = tested on: COLO 205 colon
SMILES,growth (NCI-H23 lung),growth (NCI-H226 lung),growth (NCI-H322M lung),growth (HOP-62 NSCLC),growth (NCI-H460 lung),growth (HOP-92 NSCLC),growth (NCI-H522 lung),growth (A549/ATCC NSCLC),growth (786-0 renal),growth (COLO 205 colon)
COCc1cc2c(cc1Br)OCO2,96.7%,95.5%,96.5%,87.3%,106%,102%,88.6%,88.4%,102%,102%
CCOC(=O)c1ccc(NC(=O)Nc2nncs2)cc1,21.9%,-21.3% (active),43.2%,26.4%,7.58% (active),58.2%,7.15% (active),19.4%,35.4%,-25.9% (active)
c1ccc(OCCC[P+](c2ccccc2)(c2ccccc2)c2ccccc2)cc1,1.67% (active),47.4%,20.4%,22%,12.5%,-31.3% (active),-7.37% (active),25.6%,23.1%,-35.6% (active)
CCCCCCCC/C=C/CCCCCCCCC1=NCCN1CCO,76.5%,86.9%,55.5%,75.9%,-34% (active),-5.31% (active),76.7%,77.5%,75%,70.7%
Cc1cn(C(=O)/C(Cl)=C(/Cl)C(=O)O)c2ccccc12,96.7%,97.6%,128%,88%,114%,80.4%,110%,111%,116%,91.7%
COc1ccc2c(=O)cc(C(Cl)(Cl)Cl)oc2c1,-18.4% (active),-29.2% (active),-17.6% (active),-14.8% (active),-7.69% (active),-26.1% (active),-51.7% (active),-0.889% (active),8.97% (active),-88.4% (active)
COc1ccc(/C=C(\c2cc(OC)c(OC)c(OC)c2)c2nnc(-c3cccs3)o2)cc1,76.1%,92.5%,82.7%,41.3%,72.7%,34.8%,43.7%,77.5%,48.9%,112%
CN(C1c2ccccc2Oc2ccccc21)S(=O)(=O)c1cc(Cl)ccc1Cl,69.8%,62.7%,78.4%,48.6%,34.5%,34.8%,3.68% (active),52.4%,64.1%,53%
O=C(NCCCl)c1cc(Cl)cc(Cl)c1,103%,102%,98.2%,109%,113%,109%,92.8%,90.7%,102%,112%
O=C(/C=C/c1nnc2n(Cc3ccccc3)c(=O)c3c4c(sc3n12)CCCC4)c1ccccc1,96.9%,102%,107%,92.4%,104%,77.1%,-3.27% (active),104%,83.8%,78.6%
O=C(Cn1ccc(=O)[nH]c1=O)c1ccc([N+](=O)[O-])o1,108%,103%,120%,118%,100%,136%,-91.7% (active),109%,108%,71.5%
O=[N+]([O-])c1ccc(S(=O)(=O)OCCCCOS(=O)(=O)c2ccc([N+](=O)[O-])cc2)cc1,102%,90.1%,112%,98.5%,108%,110%,96.8%,103%,99%,117%
COC(=O)c1ccc(Cn2ccc(=O)[nH]c2=O)cc1,105%,103%,116%,106%,114%,99.3%,93.2%,105%,80.5%,113%
CN(C)c1ccc2c(c1)OC(N)=C(C#N)C2c1ccc2c(c1)CCCN2C (stereo not given),33.3%,37.3%,52.3%,31.7%,12.4%,47.1%,-26.4% (active),27.5%,43.7%,-10.2% (active)
O=C(OCc1ncc(-c2ccc(C(F)(F)F)cc2)c(NC2CCCCCC2)n1)c1c(F)c(F)c(F)c(F)c1F,63.1%,77.7%,87.6%,83.5%,63.5%,6.29% (active),38.4%,48.9%,74.3%,59.2%
COc1ccc(-c2cc(/C=C3\C(=O)Nc4cc(Cl)ccc43)[nH]n2)cc1OC,92.9%,80.8%,89.8%,75%,62.9%,81.7%,46%,75.7%,105%,79.4%
C/C(=N\NC(=O)c1sc(=S)n(C)c1N)c1cc2ccccc2o1,71.6%,73.9%,45.4%,69.4%,37.2%,58.8%,36.2%,45.4%,57.3%,107%
CC(=O)Oc1c(C)c(C)c2c(c1C)CCC(C)(CC(=O)OCCCCCCCCCCC[P+](c1ccccc1)(c1ccccc1)c1ccccc1)O2 (stereo not given),-52.2% (active),13.2%,13.7%,-84.7% (active),-46.5% (active),-85.4% (active),-78.5% (active),-72% (active),-92% (active),-73.9% (active)
O=C/C=C/c1ccc([N+](=O)[O-])cc1Cl,94%,108%,89.1%,99.9%,112%,95.1%,89.5%,98.7%,105%,108%
CCOC(=O)/C(C#N)=C(/C)C1CC1,109%,95.7%,112%,98.5%,104%,86%,110%,99.7%,103%,108%
COc1cccc2c1C(=O)c1c(O)c3c(c(O)c1C2=O)C[C@@](O)(C(=O)COC(=O)c1cccnc1)C[C@@H]3OC1CC(N)C(O)C(C)O1 (stereo not given in full),-24.7% (active),-28.5% (active),-19.5% (active),-7.51% (active),4.13% (active),-26.3% (active),-75.6% (active),-0.944% (active),3.23% (active),-68.8% (active)
NCCNc1ccc2cc(-c3nc4ccccc4[nH]3)c(=O)oc2c1,90.7%,87.4%,103%,94.7%,98.9%,82.7%,97.3%,102%,106%,104%
CC(C)c1ncc(CO)n1Cc1c(Cl)cccc1Cl,110%,94.3%,99.7%,103%,103%,93.6%,94.4%,102%,104%,89.6%
CC[C@@]1(C(N)=O)CC2C=CC1C2 (stereo not given in full),110%,102%,142%,111%,122%,97.2%,101%,107%,98.9%,114%
N#C/C(=C/c1cc([N+](=O)[O-])ccc1Cl)C(N)=O,98.4%,94.4%,97.2%,94.8%,110%,87.8%,87.7%,106%,104%,117%
Cc1nc(N)sc1Sc1nc2ccc(Cl)cc2c(=O)n1-c1ccc(Oc2ccccc2)cc1,74%,86.4%,111%,116%,82%,74.4%,85.3%,70.2%,68.5%,102%
O=C(Nc1ccc(OS(=O)(=O)Cc2ccccc2)cc1)C12CC3CC(CC(C3)C1)C2,84.8%,90.3%,95.3%,79.3%,68.8%,59.9%,81.6%,78.5%,94.1%,27.4%
COc1ccc(-c2[nH]ncc2-c2cc(OC)c(OC)c(OC)c2)cc1,24.9%,58.7%,21.8%,35.6%,4.05% (active),-10.4% (active),-36.8% (active),18%,3.72% (active),-72.4% (active)
